The record followed here is PubChem BioAssay AID540267 (National Center for Advancing Translational Sciences (NCATS), 2011).

Each structure is given as a SMILES string. In all, about 340,000 compounds went through this assay and about 530 (0.16%) were called active. Roughly 2% stayed inconclusive and do not appear here. Only a selection was taken, and actives are over-represented in it overall. Unmarked numbers belong to inactive results. Rule as the data show it: active = activity change below about -80%; inconclusive = between about -30% and that limit; inactive = weaker than that.
% is scaled to controls: 0 for no effect and ±100 for the full control effect.

A short description of the assay: Small Molecules that selectively kill Giardia lamblia: qHTS.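 Also: parasites exposed to compound for two days anaerobically before the ATP read.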 Particulars: Giardia lamblia trophozoite viability; at 7.66 µM; hits give low values. From the text: Giardia lamblia is a human pathogen afflicting impoverished nations, and the most common cause of outbreaks of diarrhea in the United States. Giardia has been classified by the CDC as a category B bioterrorism organism. The favored anti giardiasis drugs in the US are metronidazole or tinidazole, compounds that have undesirable side effects. Moreover, increasing resistance to drug regimes and recurrence are a concern. It is thus clear that alternative drug treatments are needed.
In a collaboration between the University of Maryland, College Park and the NIH Chemical Genomics Center, a bioluminescence Giardia viability assay based on the trophozoites' ATP content was developed. This assay is suitable for high throughput screening, and miniaturized the assay for compound screening in 1536-well plates. The goal of the project is to screen the Molecular Libraries Small Molecule Repository (MLSMR) for compounds that selectively kill Giardia trophozoites.
NIH Chemical Genomics Center [NCGC]
NIH Molecular Libraries Probe Centers Network [MLPCN]
Assay Submitter (PI): Osnat Herzberg, University of Maryland, College Park, MD.
1. Dispense 2 ul/well media
2. Dispense 23 nl/well compounds
3. Dispense 4 ul/well Giardia trophozoites at a concentration of 100 cells/well
4. Incubate 48 hrs at 37 deg C anaerobically
5. Dispense 4 ul/well ATPLite 1-Step Luminescence assay kit
6. Incubate 15-30 min at room temperature
7. Read luminescence signal on ViewLux plate reader
A general note: Quantitative high-throughput screening tests each substance at several concentrations.
With `CCN(CC)c1ccc([N+](=O)[O-])c2cccnc12`, the activity change is -13.7%. `CN(c1ccccc1)c1ccc([N+](=O)[O-])c2nonc12`: the activity change was -83.4% (active).

Turning to `COc1cc([C@@H]2c3cc4c(cc3[C@H](OC(C)=O)[C@H]3COC(=O)[C@H]23)OCO4)cc(OC)c1OC`, the activity change was -7.09%. For `O=P1(Oc2ccccc2)CC(O)C(O)C(COCc2ccccc2)O1` (stereo not given), the activity change was 11%. The figure for `CO[C@H]1[C@@H](O)[C@@H](C)O[C@H](O[C@H]2[C@H](Oc3cccc4c(O)c5c(=O)oc6ccc(C)c7c(=O)oc(c34)c5c67)O[C@H](C)[C@H](O)[C@@H]2O)[C@@H]1O` is 0.803%.
